Experimental data from the supplement of paper PMC11732987, “Enantioselective OTUD7B fragment discovery through chemoproteomics screening and high-throughput optimisation” (Communications Chemistry, 2025).

The molecules below were run against USP14 (UniProt P54578) (assay: log2 ratio of Biotin-Ahx-Ub-VS probe labelling (fragment/DMSO); higher = less target engagement (more negative = stronger competition), active = hit call of the paper (q ≤ 0.05, log2 ratio ≤ -1)). Details: compound concentration: 200 uM; treatment time: 3 h.
Description: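 Competitive ABPP in HEK293T cell lysate. Lysates were treated with each chloroacetamide fragment at 200 µM for 3 h, then with Biotin-Ahx-Ub-VS (0.5 µM, 1 h), NeutrAvidin-enriched and analysed by diaPASEF LC-MS/MS. Protein LFQ was median-normalised; average log2 ratio is fragment/DMSO from an unpaired t-test (n=3 treated, n=44 DMSO). Hits: q ≤ 0.05, log2 ratio ≤ -1, unique peptides ≥ 2.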

Sequence of USP14 (P54578 whole entry, the tested form may be a part): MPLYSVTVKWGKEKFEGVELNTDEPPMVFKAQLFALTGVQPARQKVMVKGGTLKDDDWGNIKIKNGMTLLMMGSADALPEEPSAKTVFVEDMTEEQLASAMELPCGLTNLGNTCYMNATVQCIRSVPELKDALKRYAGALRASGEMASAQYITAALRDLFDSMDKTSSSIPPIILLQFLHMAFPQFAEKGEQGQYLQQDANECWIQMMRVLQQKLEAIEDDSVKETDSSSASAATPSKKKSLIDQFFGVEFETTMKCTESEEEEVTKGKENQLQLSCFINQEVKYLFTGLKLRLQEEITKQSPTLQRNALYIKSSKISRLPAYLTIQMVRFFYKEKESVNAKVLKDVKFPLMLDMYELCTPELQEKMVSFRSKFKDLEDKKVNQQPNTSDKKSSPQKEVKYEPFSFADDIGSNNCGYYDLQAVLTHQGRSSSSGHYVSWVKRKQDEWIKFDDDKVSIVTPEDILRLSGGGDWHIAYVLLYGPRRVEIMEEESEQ

log2 ratio of Biotin-Ahx-Ub-VS probe labelling, inactive:
Cc1cccc(C)c1NC(=O)CCl -0.289
CN(C)C(=O)c1ccc(CNC(=O)CCl)cc1 0.0549
O=C(CCl)N[C@H]1CC[C@@H](CO)CC1 -0.814
Cl.Cn1nccc1C(NC(=O)CCl)c1ccccc1 (stereo not given) -0.0812
CC(NC(=O)CCl)c1ccc2[nH]ncc2c1 (stereo not given) -0.802
O=C(CCl)N1CCC(c2ccn[nH]2)C1 (stereo not given) -0.0963
O=C(CCl)Nc1nc(-c2cccs2)cs1 0.15
CCCn1nccc1NC(=O)CCl -0.663
Cc1nc(CC2CCN(C(=O)CCl)CC2)no1 -0.561
O=C(CCl)Nc1ccc(F)cc1Cl -0.833
O=C(CCl)NCc1ccc2c(c1)OCO2 0.052
Cl.O=C(CCl)NCCc1ncc(F)cc1F -0.31
Cc1nnc(C(NC(=O)CCl)c2ccccc2)n1C (stereo not given) 0.163
O=C(CCl)N1CCOC2(CCC2)CC1 -0.247
O=C(CCl)Nc1cccc2ncccc12 0.338
CN1C(=O)c2ccc(NC(=O)CCl)cc2C1=O -0.292
O=C(CCl)Nc1cc2c(cc1Cl)OCCCO2 0.135
COc1ccc(CN(C)C(=O)CCl)cc1 -0.544
O=C(CCl)N1CCC(C(O)c2ccc(F)cc2)CC1 (stereo not given) -0.0836
O=C(CCl)Nc1cc2c(cc1Cl)OCCO2 0.233
CCN1C(=O)C2CN(C(=O)CCl)CCN2C1=O (stereo not given) -0.176
Cl.O=C(CCl)N1CC(c2ccc(Br)cn2)C1 -0.592
Cl.O=C(CCl)NC1(c2ncccn2)CCC1 0.108
Cc1cccc(NC(=O)CCl)c1C -0.488
O=C(CCl)NCCC1COCCO1 (stereo not given) -0.27
Cc1c(C#N)c(NC(=O)CCl)n(Cc2ccco2)c1C -0.314
Cl.O=C(CCl)NCc1cc2c(nc1O)CCCC2 -0.12
Cc1nc(-c2cccc(NC(=O)CCl)c2)cs1 -0.378
CCN(C(=O)CCl)C1CCS(=O)(=O)C1 (stereo not given) -0.155
Cc1ccccc1C1(CNC(=O)CCl)CCOCC1 -0.0489
Cc1c(NC(=O)CCl)c(=O)n(-c2ccccc2)n1C -0.215
O=C(CCl)N1CCc2ccccc2C(O)C1 (stereo not given) -0.255
O=C(CCl)N1CCCCCC1c1ncon1 (stereo not given) -0.087
Cc1ccc(CNC(=O)CCl)nc1C.Cl -0.372
O=C(CN1CCN(C(=O)CCl)CC1)Nc1cccc(F)c1 -0.0714
Cl.O=C(CCl)NCCN1CCc2ccccc21 -0.483
Cc1ccc(CN(C)C(=O)CCl)o1 -0.0502
Cc1n[nH]c(=O)c2c(NC(=O)CCl)oc(C)c12 0.0281
Cc1ccc(-c2nnc(C)[nH]2)c(NC(=O)CCl)c1 -0.203
COc1cccc(CN(C)C(=O)CCl)c1 -0.252
